The supplement of paper PMC8975748
Structures can show the parent of a compound that is named as a salt.

These compounds were tested on Saccharomyces cerevisiae BY4741 SeMeCo community (assay: z-score of subpopulation abundance vs DMSO median, subpopulation auxotrophic for LU; higher = larger share of this subpopulation than in DMSO controls). Conditions: 10 µM; 24 h; SM minimal medium; subpopulation (auxotrophy): LU.
Method: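 Fluorescent four-plasmid SeMeCo (self-establishing metabolically cooperating S. cerevisiae BY4741 community; plasmids pH-mRuby2, pL-mWasabi, pU-eCFP, pM-TagRFP657) was grown 24 h in minimal SM medium with each Selleck FDA-approved drug at 10 µM in 384-well plates. Cells were fixed and imaged by high-content confocal microscopy. For each auxotrophic subpopulation (and the prototroph), a z-score gives the deviation from the DMSO vehicle-control population median.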

SMILES	z-score of subpopulation abundance
C[C@H](Nc1ncnc2nc[nH]c12)c1cc2cccc(Cl)c2c(=O)n1-c1ccccc1 [Duvelisib (IPI-145, INK1197)]	1.28
CC(C)C(=O)Oc1ccc(CO)cc1[C@H](CCN(C(C)C)C(C)C)c1ccccc1 [Fesoterodine Fumarate]	-0.25
CCC(=O)O[C@@H]1CC(=O)O[C@H](C)C/C=C/C=C/[C@H](O)[C@H](C)C[C@H](CC=O)[C@H](O[C@@H]2O[C@H](C)[C@@H](O[C@H]3C[C@@](C)(O)[C@@H](OC(=O)CC)[C@H](C)O3)[C@H](N(C)C)[C@H]2O)[C@H]1OC [Midecamycin]	-0.66
CCN1CCCC1CNC(=O)c1cc(S(=O)(=O)CC)c(N)cc1OC (stereo not given) [Amisulpride]	0.33
CCCCOc1cc(C(=O)OCCN(CC)CC)ccc1N [Oxybuprocaine HCl]	-0.72
C[C@H]1O[C@@H](O[C@H]2[C@@H](O)C[C@H](O[C@H]3[C@@H](O)C[C@H](O[C@H]4CC[C@@]5(C)[C@H](CC[C@@H]6[C@@H]5C[C@@H](O)[C@]5(C)[C@@H](C7=CC(=O)OC7)CC[C@]65O)C4)O[C@@H]3C)O[C@@H]2C)C[C@H](O)[C@@H]1O [Digoxin]	-0.6
CC[C@H]1OC(=O)[C@H](C)[C@@H](O[C@H]2C[C@@](C)(OC)[C@@H](O)[C@H](C)O2)[C@H](C)[C@@H](O[C@@H]2O[C@H](C)C[C@H](N(C)C)[C@H]2O)[C@](C)(O)C[C@@H](C)C(=O)[C@H](C)[C@@H](O)[C@]1(C)O [Erythromycin]	0.03
CN[C@@H]1[C@@H](O)[C@@H](O[C@@H]2[C@@H](O)[C@H](O[C@H]3O[C@H](CN)[C@@H](O)[C@H](O)[C@H]3O)[C@@H](N)C[C@H]2NC(=O)[C@@H](O)CN)OC[C@]1(C)O [Isepamicin Sulphate]	-0.44
O=C1[C@@H]2[C@H]3CC[C@H](C3)[C@@H]2C(=O)N1C[C@@H]1CCCC[C@H]1CN1CCN(c2nsc3ccccc23)CC1 [lurasidone]	-0.67
CC[C@H]1OC(=O)[C@H](C)[C@@H](O[C@H]2C[C@@](C)(OC)[C@@H](O)[C@H](C)O2)[C@H](C)[C@@H](O[C@@H]2O[C@H](C)C[C@H](N(C)C)[C@H]2O)[C@](C)(O)C[C@@H](C)CN(C)[C@H](C)[C@@H](O)[C@]1(C)O [Azithromycin Dihydrate]	-0.14
CN(C)CCOc1ccc(/C(=C(/CCCl)c2ccccc2)c2ccccc2)cc1 [Toremifene Citrate]	0.34
CCCCOc1ccc(CC(=O)NO)cc1 [Bufexamac]	-0.51
CCN(CC)CCOCCOC(=O)C1(c2ccccc2)CCCC1 [Pentoxyverine Citrate]	0.06
CC[C@H]1OC(=O)[C@H](C)[C@@H](O[C@H]2C[C@@](C)(OC)[C@@H](O)[C@H](C)O2)[C@H](C)[C@@H](O[C@@H]2O[C@H](C)C[C@H](N(C)C)[C@H]2O)[C@](C)(O)C[C@@H](C)[C@@H]2N[C@@H](COCCOC)O[C@H]([C@H]2C)[C@]1(C)O [Dirithromycin]	0.32
Nc1nc2[nH]cc(CCc3ccc(C(=O)N[C@@H](CCC(=O)O)C(=O)O)cc3)c2c(=O)[nH]1 [Pemetrexed]	0.04
CN[C@@H]1[C@@H](O)[C@@H](O[C@@H]2[C@@H](O)[C@H](O[C@H]3OC(CN)=CC[C@H]3N)[C@@H](N)C[C@H]2N)OC[C@]1(C)O [Sisomicin sulfate]	0.28
CCCCCOc1ccc(-c2ccc(-c3ccc(C(=O)N[C@H]4C[C@@H](O)[C@@H](O)NC(=O)[C@@H]5[C@@H](O)[C@@H](C)CN5C(=O)[C@H]([C@@H](C)O)NC(=O)[C@H]([C@H](O)[C@@H](O)c5ccc(O)cc5)NC(=O)[C@@H]5C[C@@H](O)CN5C(=O)[C@H]([C@@H](C)O)NC4=O)cc3)cc2)cc1	5.21
CN1CCN(C2=Nc3ccccc3Oc3ccc(Cl)cc32)CC1 [Loxapine Succinate]	1.85
CO[C@@]1(NC(=O)Cc2cccs2)C(=O)N2C(C(=O)O)=C(COC(N)=O)CS[C@@H]21 [Cefoxitin sodium]	-0.8
Cc1nc(Nc2ccc(F)cc2)nc(N2CCc3ccccc3C2C)c1C (stereo not given) [Revaprazan Hydrochloride]	0.2

SMILES	z-score of subpopulation abundance
CCCCNC(=O)NS(=O)(=O)c1ccc(C)cc1 [Tolbutamide]	-1.03
Cc1ncc([N+](=O)[O-])n1CC(C)O (stereo not given) [Secnidazole]	0.55
NC(=O)Cc1cccc(C(=O)c2ccccc2)c1N [Nepafenac]	-0.55
Cc1cccc(C)c1OCC(C)N (stereo not given) [Mexiletine HCl]	0.44
Nc1nc(N)nc(-c2cc(Cl)ccc2Cl)n1 [Irsogladine]	-1.09
Nc1c(CC(=O)O)cccc1C(=O)c1ccc(Br)cc1 [Bromfenac Sodium]	-0.11
CN(C)CCCN1c2ccccc2Sc2ccccc21 [Promazine hydrochloride]	0.52
C#C[C@]1(O)CC[C@H]2[C@@H]3CCC4=CCCC[C@@H]4[C@H]3CC[C@@]21C [Lynestrenol]	-0.82
Cc1c(C(N)=O)cc([N+](=O)[O-])cc1[N+](=O)[O-] [Dinitolmide]	1.05
CC1(C)S[C@@H]2[C@H](NC(=O)C(C(=O)O)c3ccccc3)C(=O)N2[C@H]1C(=O)O (stereo not given in full) [Carbenicillin disodium]	-0.26
NCC[C@H](O)C(=O)N[C@@H]1C[C@H](N)[C@@H](O[C@H]2O[C@H](CN)[C@@H](O)[C@H](O)[C@H]2O)[C@H](O)[C@H]1O[C@H]1O[C@H](CO)[C@@H](O)[C@H](N)[C@H]1O [Amikacin hydrate]	-0.95
N[C@@H]1CCCCN(c2c(F)cc3c(=O)c(C(=O)O)cn(C4CC4)c3c2Cl)C1 [Besifloxacin HCl]	0.95
Cc1c(Cl)cccc1Nc1ccccc1C(=O)O [Tolfenamic Acid]	-1.24
Nc1ccc(S(=O)(=O)c2ccc(N)cc2)cc1 [Dapson]	0.91
CCn1cc(C(=O)O)c(=O)c2cc(F)c(N3CCN(C)CC3)cc21 [Pefloxacin Mesylate Dihydrate]	-0.04
CCC(C)(C)C(=O)O[C@H]1C[C@@H](C)C=C2C=C[C@H](C)[C@H](CC[C@@H]3C[C@@H](O)CC(=O)O3)[C@H]21 [Simvastatin]	1.71
CO/N=C(\C(=O)N[C@@H]1C(=O)N2C(C(=O)O)=C(CSC(=O)c3ccco3)CS[C@H]12)c1csc(N)n1 [Ceftiofur]	0.54
OC(Cn1cncn1)(Cn1cncn1)c1ccc(F)cc1F [Fluconazole]	-1.41
CC(=O)NO [Acetohydroxamic acid]	-0.13
COc1cccc2c1C(=O)c1c(O)c3c(c(O)c1C2=O)C[C@@](O)(C(C)=O)C[C@@H]3O[C@H]1C[C@H](N)[C@H](O)[C@H](C)O1 [Daunorubicin HCl]	3.27
